Among the data in PubChem BioAssay (EPA / NIEHS) are AC50 and outcome values, retold here.

In general, AC50 refers to the concentration giving half of the maximal activity seen.

The structures appear in SMILES notation. Several values for one entry are separate records, joined by “and”; a condition that tells them apart may be missing. Identical values can stand only once. Inconclusive results are not listed. Activity calls are given as the source filed them. How the source made its calls, unless noted: active means hit-call score of the fitted dose curve at least 0.9, where 1 is the maximum; inconclusive means response in the unintended direction; inactive means score below 0.9.

For the first assay, the system named is DIO2 (gene 1734). In words: CCTE_GLTED_hDIO2: CCTE's human Deiodinase 2 (DIO2) Inhibition Assay, Great Lakes Toxicology and Ecology Division (GLTED) Lab (AID 2284050). The method in brief:
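Cell-free human DIO2 enzyme was incubated with test chemical for 3 h; iodide liberated from substrate was then quantified by the Sandell-Kolthoff reaction (absorbance), run in triplicate. Loss of signal versus DMSO baseline indicated inhibition.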
Consider `CCCCCCCCCCCCCCN(CCO)CCO`, for which the concentration at half-maximal activity (AC50) was 39.9 µM (active).
Take `O=CCc1ccccc1`: the compound was called inactive.
In the case of `C=C1CC[C@H](O)C/C1=C/C=C1\CCC[C@]2(C)[C@@H]([C@H](C)/C=C/[C@H](C)C(C)C)CC[C@@H]12`, the AC50 was 19.8 µM (active).
As to `Cc1cc(S(=O)(=O)O)ccc1N=Nc1c(O)ccc2ccccc12`, the outcome was inactive.
As for `CCCCC(CC)COC(=O)c1ccc(O)cc1` (stereo not given), the AC50 was 82.5 µM (active).
Same read-out and setting: for `CCOc1ccc(N=Nc2ccc(C=Cc3ccc(N=Nc4ccc(OCC)cc4)cc3S(=O)(=O)O)c(S(=O)(=O)O)c2)cc1` the value was 43.9 µM (active); for `CCc1cc(Cc2cc(CC)cc(C(C)(C)C)c2O)c(O)c(C(C)(C)C)c1`, 83.3 µM (active); for `CCCCCCCCCCCCCC(=O)OCC(O)CO` (stereo not given), 100 µM (active).
Same read-out and setting: in the case of `COc1ccc(N=Nc2cc(C)c(N=Nc3ccc(S(=O)(=O)O)cc3)cc2OC)cc1` it was 100 µM (active); in that of `C=C(C)C(=O)OCCOC1CC2CC1C1C=CCC21` (stereo not given), 13 µM (active); in that of `CCCCCCCCCCCCN1CCCCCC1=O`, 116 µM (active).
In the case of `CCOC(=O)[C@@H](C)Oc1ccc(Oc2nc3ccc(Cl)cc3o2)cc1`, the AC50 was 23.5 µM (active).
Take `Oc1ccc2cc(SSc3ccc4cc(O)ccc4c3)ccc2c1`: the AC50 is 22.2 µM (active).
`CCCCCCCCC=CCCCCCCCC1=NCCN1CCO`: the AC50 is 60.9 µM (active).
The same measure, in the same setting: in the case of `CCCCCC(C=O)=Cc1ccccc1` it was 62.6 µM (active); in that of `CC(C)CCCCCCCCCCCCCCC(=O)O`, 100 µM (active).

System in the next assay: not listed separately
In words: CCTE_Shafer_MEA_dev_spike_duration_mean: CCTE's Neural Network Formation Assay for Mean Spike Duration, Shafer Lab (AID 2284051; active means hit-call score of the fitted dose curve at least 0.9, where 1 is the maximum; inactive means score below 0.9;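 on AC50: potency for a decrease in mean network spike duration versus DMSO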). The protocol: CCTE_Shafer_MEA_dev assay is conducted using Axion Biosystems 48 well microelectrode array (MEA) plates and Maestro recording system. Each well of the MEA plate contains a grid of 16 microelectrodes embedded in the culture surface. Electrically active cells, such as neurons, can be cultured over the electrodes, and electrical activity in these cells can be recorded extracellularly. The spontaneous firing of neurons is captured from each electrode on a microsecond timescale providing both temporally and spatially precise data. […] The CCTE_Shafer_MEA_dev assay uses primary cultures of rat cortical neurons. Recordings are made on days post-plating 5, 7, 9 and 12. As these cultures mature over time, neural networks develop functional activity and form cohesive networks in which electrical activity can be highly coordinated. CCTE_Shafer_MEA_dev_spike_duration_mean is 1 of 19 assay components of the CCTE_Shafer_MEA_dev assay. It measures the average duration of network spikes (temporally-clustered groups of action potential firing across multiple electrodes) during a recording in a microelectrode array (MEA) using Axion Biosystems Maestro 768 channel amplifier with the AxIS adaptive spike detector. To collapse across multiple recordings made on days post-plating 5, 7, 9 and 12, the trapezoidal area-under-the-curve of the component is calculated.Data from the assay component CCTE_Shafer_MEA_dev_spike_duration_mean was analyzed into 1 assay endpoint. This assay endpoint, CCTE_Shafer_MEA_dev_spike_duration_mean, was analyzed in the negative analysis fitting direction relative to DMSO as the negative control and baseline of activity. Using a type of functional reporter, gain or loss-of-signal activity can be used to understand electrical activity.
(§1) On the day prior to culture, each well was coated thoroughly with 150 uL of 0.05% polyethyleneimine (PEI, Sigma Cat P3143) in 50 mM HEPES (Sigma Cat H7523) at a pH of 8. The plate was incubated at 37C for one hour. PEI was rinsed out with 500 uL of sterile water three times. Plates were stored at 4C until the day of culture. This culture was plated at a seeding density of 1.5 x 10^5 cells/well on a 48-well MEA plate, prepared as described above. Cells were administered via a 25 uL media/laminin ([…]; Sigma Cat L2020-1MG) drop directly onto the microelectrode array, as adding the cells with the laminin results in better attachment than pre-coating with laminin. After 2 hours, an additional 475 uL of cortical media was added and the cells returned to the incubator. Exposure starts at day 0 of plating and is continued over twelve days of network development until the experiment is terminated. Cells are fed with fresh medium on DIV 5 and 9, following the recordings on those days. The entire volume of media in the well is exchanged and any vehicle or compound treatment is renewed. Complete details are found in OP-NHEERL/ISTD/SBB/TJS/2015-03-r0 (available on request, email shafer.tim@epa.gov). Measurement of the electrical activity is non-invasive, and recordings can be made from the same plate over multiple different days of the culture. In cortical neurons, this allows for the measurement of extracellular action potentials over the period during which networks form in the MEA plate.
Consider `FC(F)(F)COCC(F)(F)F`, for which the compound was classed as inactive.
For `Oc1c(Cl)cc(Cl)c(Cl)c1Cc1c(O)c(Cl)cc(Cl)c1Cl`, the half-maximal activity concentration (AC50) was 1.66 µM (active) and 1.35 µM (active).
As to `COCCOCCOCCO`, the compound was classed as inactive.
As to `CN(C)CCOC(C)(c1ccccc1)c1ccccn1` (stereo not given), the outcome was inactive.
On to `CS(=O)(=O)OCCCCOS(C)(=O)=O`, for which the compound was classed as inactive.
Same read-out and setting: in the case of `COCCc1ccc(OCC(O)CNC(C)C)cc1` (stereo not given) it was “inactive”.

System in the next assay: not listed separately
In words: CCTE_Shafer_MEA_dev_network_spike_duration_std: CCTE's Neural Network Formation Assay for Standard Deviation of Network Spike Duration, Shafer Lab (AID 2284052; active means hit-call score of the fitted dose curve at least 0.9, where 1 is the maximum; inactive means score below 0.9;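 further: hits are decreases in network spike duration SD versus DMSO vehicle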). In short, it runs like this:
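Network spike duration variability was collapsed across recordings on days 5, 7, 9 and 12 by trapezoidal area-under-curve and fitted downward against DMSO. Cultures were rat cortical neurons on PEI-coated MEA plates, dosed continuously from plating, refed with compound DIV 5/9.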
As for `FC(F)(F)COCC(F)(F)F`, the compound was classed as inactive.
For the compound `Oc1c(Cl)cc(Cl)c(Cl)c1Cc1c(O)c(Cl)cc(Cl)c1Cl`, the concentration at half-maximal activity (AC50) is 972 nM (active) and 727 nM (active).
Turning to `COCCOCCOCCO`, the outcome was inactive.
Still for that read-out and setting: for `CN(C)CCOC(C)(c1ccccc1)c1ccccn1` (stereo not given) the value was “inactive”; for `CS(=O)(=O)OCCCCOS(C)(=O)=O`, “inactive”; for `COCCc1ccc(OCC(O)CNC(C)C)cc1` (stereo not given), “inactive”.

System in another assay: not listed separately
In words: CCTE_Shafer_MEA_dev_per_network_spike_spike_number_mean: CCTE's Neural Network Formation Assay for Mean Number of Spikes in a Network Spike, Shafer Lab (AID 2284053; active means hit-call score of the fitted dose curve at least 0.9, where 1 is the maximum; inactive means score below 0.9). In short, it runs like this: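 Mean spike count within each network spike, taken in a 0.05 s window at its peak, was recorded on days 5, 7, 9 and 12 and integrated as trapezoidal area under the curve. Rat cortical cultures on MEA plates received continuous compound from day 0, refreshed at medium changes on DIV 5 and 9.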
With `FC(F)(F)COCC(F)(F)F`, the outcome was inactive.
For `Oc1c(Cl)cc(Cl)c(Cl)c1Cc1c(O)c(Cl)cc(Cl)c1Cl`, the AC50 is 809 nM (active) and 929 nM (active).
On to `COCCOCCOCCO`, for which the outcome was inactive.
Same read-out and setting: for `CN(C)CCOC(C)(c1ccccc1)c1ccccn1` (stereo not given) the value was “inactive”.
On to `CS(=O)(=O)OCCCCOS(C)(=O)=O`, for which the call was inactive.
Turning to `COCCc1ccc(OCC(O)CNC(C)C)cc1` (stereo not given), the compound was called inactive.

System in a further assay: not listed separately
In words: CCTE_Shafer_MEA_dev_per_network_spike_spike_percent: CCTE's Neural Network Formation Assay for Percent of Spikes in a Network Spike, Shafer Lab (AID 2284054; active means hit-call score of the fitted dose curve at least 0.9, where 1 is the maximum; inactive means score below 0.9). The method in brief:
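Rat primary cortical cultures, 1.5 x 10^5 cells/well on MEA. Continuous compound exposure d0–12, medium/compound renewed DIV 5, 9. Network-spike spike % (0.05 s peak window), AUC over 4 recordings, DMSO baseline.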
With `FC(F)(F)COCC(F)(F)F`, the call was inactive.
Turning to `Oc1c(Cl)cc(Cl)c(Cl)c1Cc1c(O)c(Cl)cc(Cl)c1Cl`, the half-maximal activity concentration (AC50) was 1.03 µM (active) and 842 nM (active).
As to `COCCOCCOCCO`, the result was inactive.
Still for that read-out and setting: in the case of `CN(C)CCOC(C)(c1ccccc1)c1ccccn1` (stereo not given) it was “inactive”; in that of `CS(=O)(=O)OCCCCOS(C)(=O)=O`, “inactive”.
The same measure, in the same setting: in the case of `COCCc1ccc(OCC(O)CNC(C)C)cc1` (stereo not given) it was “inactive”.

In another assay the test system is DIO3 (gene 1735). In words: CCTE_GLTED_hDIO3: CCTE's human Deiodinase 3 (DIO3) Inhibition Assay, Great Lakes Toxicology and Ecology Division (GLTED) Lab (AID 2284055).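 On AC50: potency is for inhibition seen as loss of released iodide signal.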 In short, it runs like this: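 Cell-free assay with human DIO3 enzyme produced by adenovirus expression; enzyme incubated with test chemical for 3 hours. Liberated iodide then measured by Sandell-Kolthoff absorbance; loss of signal versus DMSO baseline indicates inhibition, run in triplicate.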
With `CCCCCCCCCCCCCCN(CCO)CCO`, the concentration at half-maximal activity (AC50) is 7.58 µM (active).
Still for that read-out and setting: in the case of `O=CCc1ccccc1` it was 74.8 µM (active).
Consider `C=C1CC[C@H](O)C/C1=C/C=C1\CCC[C@]2(C)[C@@H]([C@H](C)/C=C/[C@H](C)C(C)C)CC[C@@H]12`, for which the AC50 was 2.3 µM (active).
As for `Cc1cc(S(=O)(=O)O)ccc1N=Nc1c(O)ccc2ccccc12`, the compound was classed as inactive.
As for `CCCCC(CC)COC(=O)c1ccc(O)cc1` (stereo not given), the AC50 is 79.1 µM (active).
Still for that read-out and setting: in the case of `CCOc1ccc(N=Nc2ccc(C=Cc3ccc(N=Nc4ccc(OCC)cc4)cc3S(=O)(=O)O)c(S(=O)(=O)O)c2)cc1` it was 35.6 µM (active); in that of `CCc1cc(Cc2cc(CC)cc(C(C)(C)C)c2O)c(O)c(C(C)(C)C)c1`, 10.7 µM (active); in that of `CCCCCCCCCCCCCC(=O)OCC(O)CO` (stereo not given), 47.9 µM (active).
Still for that read-out and setting: for `COc1ccc(N=Nc2cc(C)c(N=Nc3ccc(S(=O)(=O)O)cc3)cc2OC)cc1` the value was 100 µM (active); for `C=C(C)C(=O)OCCOC1CC2CC1C1C=CCC21` (stereo not given), 6.43 µM (active); for `CCCCCCCCCCCCN1CCCCCC1=O`, 89.2 µM (active).
On to `CCOC(=O)[C@@H](C)Oc1ccc(Oc2nc3ccc(Cl)cc3o2)cc1`, for which the concentration at half-maximal activity (AC50) was 7.15 µM (active).
On the same count and under the same terms, for `Oc1ccc2cc(SSc3ccc4cc(O)ccc4c3)ccc2c1` the value was 3.47 µM (active); for `CCCCCCCCC=CCCCCCCCC1=NCCN1CCO`, 3.92 µM (active); for `CCCCCC(C=O)=Cc1ccccc1`, 16.4 µM (active).
On to `CC(C)CCCCCCCCCCCCCCC(=O)O`, for which the AC50 was 19.4 µM (active).

System in the next assay: not listed separately
In words: CCTE_Shafer_MEA_dev_LDH: CCTE's Lactate Dehydrogenase Assay for Cytotoxicity in the Neural Network Formation Assay, Shafer Lab (AID 2284068).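 Further: exposure for twelve days from plating with re-dosing on DIV 5 and 9.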 The procedure: CCTE_Shafer_MEA_dev assay is conducted using Axion Biosystems 48 well microelectrode array (MEA) plates and Maestro recording system. Each well of the MEA plate contains a grid of 16 microelectrodes embedded in the culture surface. Electrically active cells, such as neurons, can be cultured over the electrodes, and electrical activity in these cells can be recorded extracellularly. The spontaneous firing of neurons is captured from each electrode on a microsecond timescale providing both temporally and spatially precise data. […] The CCTE_Shafer_MEA_dev assay uses primary cultures of rat cortical neurons. Recordings are made on days post-plating 5, 7, 9 and 12. As these cultures mature over time, neural networks develop functional activity and form cohesive networks in which electrical activity can be highly coordinated. CCTE_Shafer_MEA_dev_LDH is 1 of 19 assay components of the CCTE_Shafer_MEA_dev assay. It measures the lactate dehydrogenase enzyme activity using spectrophotometry.Data from the assay component CCTE_Shafer_MEA_dev_LDH was analyzed into 1 assay endpoint. This assay endpoint, CCTE_Shafer_MEA_dev_LDH, was analyzed in the positive analysis fitting direction relative to DMSO as the negative control and baseline of activity. Using a type of viability reporter, loss-of-signal activity can be used to understand cell viability.
as §1, with “In cortical neurons, this allows for the measurement of extracellular action potentials over the period during which networks form in the MEA plate.” left out
Regarding `Oc1c(Cl)cc(Cl)c(Cl)c1Cc1c(O)c(Cl)cc(Cl)c1Cl`, the half-maximal activity concentration (AC50) was 1.26 µM (active) and 1.25 µM (active).
For the compound `COCCOCCOCCO`, the result was inactive.
Consider `CN(C)CCOC(C)(c1ccccc1)c1ccccn1` (stereo not given), for which the result was inactive.
Consider `COCCc1ccc(OCC(O)CNC(C)C)cc1` (stereo not given), for which the compound was called inactive.
